Source: PubChem BioAssay
GDH-TPI counter: counter-screen for M. tuberculosis FBA inhibitors: GDH-TPI coupled enzymes | actives 1.2% (n = 360,000) | inhibition, % at 4.8 µM | GDH-TPI coupled enzyme counterscreen, NADH absorbance; in the data active = inhibition above about 30%
Mtb hypoxia rep: reduces hypoxia-regulated biosensor signal in M. tuberculosis; M. tuberculosis hypoxia-regulated fluorescent reporter, fluorescence; fluorescence inhibition, % (concentration not given with the values); actives 0.1% (n = 300,000); AID 1159583; in the data active = fluorescence inhibition mostly above about 23%, no sharp cut-off; inactive = mostly below about 17%
Mtb FBA inh: Mtb fructose-bisphosphate aldolase inhibition; P9WQA3; purified M. tuberculosis FBA, fluorescence read-out; inhibition, % at 1 µM; actives 2.3% (n = 360,000); in the data active = inhibition above about 27%
Target sequence (P9WQA3 whole entry, looked up): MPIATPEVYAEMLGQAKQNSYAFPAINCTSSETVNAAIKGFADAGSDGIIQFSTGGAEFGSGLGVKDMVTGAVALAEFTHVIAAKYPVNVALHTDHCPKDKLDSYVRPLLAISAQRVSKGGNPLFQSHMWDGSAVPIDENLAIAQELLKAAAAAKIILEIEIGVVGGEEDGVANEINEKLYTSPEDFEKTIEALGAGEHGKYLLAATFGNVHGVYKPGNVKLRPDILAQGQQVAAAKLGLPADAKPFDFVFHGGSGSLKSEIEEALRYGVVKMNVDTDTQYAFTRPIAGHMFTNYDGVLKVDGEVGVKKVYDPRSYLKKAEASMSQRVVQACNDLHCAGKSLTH
Yp Topo-I inh: blocks Yersinia pestis topoisomerase I activity | Y. pestis Topo-I cleavage product accumulation, plate reader | activity, % at 10 µM | actives 0.064% (n = 360,000) | AID 504884; in the data active = activity above about 50%, passing the limit was not always enough
PrP 5UTR inh: suppresses PrP 5' UTR mRNA reporter expression; cell-based PrP 5' UTR mRNA reporter, plate reader; inhibition, % (concentration not given with the values); actives 0.35% (n = 340,000); AID 488862; in the data active = inhibition above about 52%
PrPC surface inh: inhibitors of human cell surface prion protein PrPC | P04156 | TR-FRET read-out | inhibition, % at 13.8 µM | actives 0.43% (n = 370,000) | AID 720596; in the data active = inhibition above about 24%
Each line names hits and unclear results; the compound was inactive in the other large screens. Rows were chosen to be rich in hits. Some 3.8% of all compounds tested hit in one or more screens of this group.

O=C(/C=C/c1ccc(F)cc1)Nc1ccc(S(=O)(=O)Nc2ncccn2)cc1	GDH-TPI counter 32.9
C=C(C)Cn1c2ccc(NC(=O)NCC)cc2c(=O)n1C	Mtb FBA inh active (no result: Mtb hypoxia rep, PrP 5UTR inh)
CC(=O)Oc1ccc(C=NNC(=O)c2ccc(N(C)S(=O)(=O)c3ccccc3)cc2)cc1	none (no result: GDH-TPI counter, Mtb FBA inh, Yp Topo-I inh, PrP 5UTR inh, PrPC surface inh)
Oc1ccc(C=NC2CCCCC2)cc1	GDH-TPI counter 37
CCC(=O)NCCn1ccc2ccccc21	none
Cc1cccn2c(=O)c(/C=C(\C#N)C(=O)NC3CCS(=O)(=O)C3)c(N3CCC(C)CC3)nc12 (stereo not drawn)	Mtb FBA inh 196.7 (no result: Mtb hypoxia rep)
Cc1ccc2nc(-c3cccc(N)c3)[nH]c2c1	Mtb FBA inh 137
CN(C)Cc1c(O)ccc2c(=O)c(-c3ccccc3Cl)c(C(F)(F)F)oc12	GDH-TPI counter 35.7
O=C(CCc1ccccc1)NNC(=O)c1ccccc1C(=O)O	none (no result: Mtb hypoxia rep)
CCCCS/C(N)=N/N=C/c1cc(C)ccc1O	GDH-TPI counter 41 (no result: Mtb hypoxia rep)
CCCCCC(=O)N1CC2(CC(c3cccc(NC(=O)CC)c3)=NO2)CC1C(N)=O (stereo not drawn)	none (no result: GDH-TPI counter, Mtb FBA inh, Yp Topo-I inh, PrP 5UTR inh, PrPC surface inh)
CCN(C(=O)c1cc2c(=O)n3cccc(C)c3nc2s1)C1CCCCC1	none
COc1cc2oc(=O)ccc2cc1-c1c(OC)ccc2ccc(=O)oc12	GDH-TPI counter 35 (no result: Mtb hypoxia rep)
Cc1ccn2c(=O)c(NC(=O)c3ccc4c(c3)OCO4)c(C)nc2c1	GDH-TPI counter 31 (no result: Mtb hypoxia rep, PrP 5UTR inh)
CC(C)N1CCC(=NNC(=O)c2ccccc2[N+](=O)[O-])CC1	Mtb FBA inh active
O=[N+]([O-])c1cc([N+](=O)[O-])c(N2CCCCCC2)cc1NCCO	GDH-TPI counter 34
Nc1ccc2nc(-c3cccc(-c4nc5ccc(N)cc5[nH]4)n3)[nH]c2c1	none
CCCCN(C)CCNC(=O)c1cc2cc3ccc(OC)cc3nc2o1	Mtb FBA inh active
CC(=NNC(=S)Nc1c(C)cccc1C)c1ccc(OC(F)F)cc1	none (no result: GDH-TPI counter, Mtb FBA inh, Yp Topo-I inh, PrP 5UTR inh, PrPC surface inh)
CC(=O)Nc1ccc2oc(-c3ccccc3Br)nc2c1	none
N#CC(/C(=N/S(=O)(=O)c1cccs1)c1ccccc1)c1nc2ccccc2[nH]1 (stereo not drawn)	GDH-TPI counter 43 (no result: Mtb hypoxia rep)
CC(C)c1nc2cc(Cl)ccc2n(Cc2ccccc2)c1=O	none
CCOc1cc2[nH]c(=S)n(CCOC)c(=O)c2cc1OCC	GDH-TPI counter 33
CC(=NNc1nc2ccccc2s1)c1ccncn1	GDH-TPI counter 34.4 (no result: Mtb hypoxia rep)
Cc1cccc(NC(=S)NC2CCCC2)n1	none
COc1ccccc1NC(=O)C(Sc1ccccc1)c1ccccc1 (stereo not drawn)	none (no result: Mtb hypoxia rep)
CCN(CC)Cc1c(O)ccc2c(=O)c(-c3ccc(Cl)cc3)coc12	Mtb FBA inh 43
COc1ccc(O)c(C=NNC(=O)CCC(=O)Nc2cccc(C)c2)c1	none (no result: GDH-TPI counter, Mtb FBA inh, Yp Topo-I inh, PrP 5UTR inh, PrPC surface inh)
CC(=O)c1cccc(Nc2cc(C)nc3c(C)cccc23)c1	none
N#Cc1nc(-c2cccs2)oc1N1CCOCC1	Mtb FBA inh active
Cc1nc2ncccn2c1-c1csc(Nc2ccccc2)n1	none
N#Cc1c(NC(=O)CSc2nnc(-c3ccccc3)o2)sc2c1CCCC2	GDH-TPI counter 31 (no result: PrPC surface inh)
CC(=O)Nc1ccc(N2C(=O)c3cccc(NC(C)=O)c3C2=O)cc1	none (no result: Mtb hypoxia rep)
C=CCC(CC(=O)NCCO)C(=O)NC(C)COC(=O)C(CC=C)CC(=O)OC(C)(C)C (stereo not drawn)	none (no result: GDH-TPI counter, Mtb FBA inh, Yp Topo-I inh, PrP 5UTR inh, PrPC surface inh)
CC1Cc2nc(SCC(=O)NCc3ccccc3)n(Cc3ccccc3)c(=O)c2S1 (stereo not drawn)	GDH-TPI counter 34
CN(C)c1ccc(C=NNc2ccccn2)cc1	none (no result: GDH-TPI counter, Mtb FBA inh, Yp Topo-I inh, PrP 5UTR inh, PrPC surface inh)
COc1cccc(-c2nnc(NC(=O)c3ccc(Cl)s3)o2)c1	GDH-TPI counter 40.9
CCCOc1ccc2c(C)c(CC(=O)OC)c(=O)oc2c1	Mtb FBA inh 121.0 (no result: Mtb hypoxia rep)
N#CC(C#N)=C1C=CC=CN1/C(=C\c1ccco1)C(=O)c1ccc(Cl)cc1	GDH-TPI counter 44
CC1CCN(C(=O)CN2C(=O)c3cccc4cccc(c34)C2=O)CC1	GDH-TPI counter 35
O=S(=O)(O)c1cc2oc(-c3ccccc3)nc2c2ccccc12	Mtb FBA inh active
